According to PubChem BioAssay (EPA / NIEHS):
“And” between values parts separate entries of the source, which are not always exact repeats. Identical values can stand only once. More than one record can exist for a structure, and the calls need not agree. The source made the active and inactive calls. How the source made its calls: active means hit-call score of the fitted dose curve at least 0.9, where 1 is the maximum; inactive means score below 0.9.

Experiments:
[1] = read-out: Interleukin 17F (IL17F), IL17F (gene 112744); test: BSK_BT_xIL17F: BioMAP Diversity Plus: BT Assay for Interleukin 17F (IL17F) Biomarker Activity (AID 2284243); conditions: primary human B cells with PBMC
Method in brief: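 Measures secreted IL-17F from a human B cell plus PBMC co-culture at 24 h post-dose by Luminex xMAP, with DMSO defining baseline activity.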

[2] = read-out: Actin alpha 1 (ACTA1), ACTA1 (gene 58); test: BSK_MyoF_ACTA1: BioMAP Diversity Plus: MyoF Assay for Actin alpha 1 (ACTA1) Biomarker Activity (AID 2284244); conditions: primary human lung fibroblasts
Method in brief: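 Lung fibroblasts, human primary, 24 h compound exposure → a-SMA ELISA. Positive-direction fit vs DMSO control.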

[3] = read-out: Interleukin 2 (IL2), IL2 (gene 3558); test: BSK_BT_xIL2: BioMAP Diversity Plus: BT Assay for Interleukin 2 (IL2) Biomarker Activity (AID 2284245); conditions: primary human B cells with PBMC
Method in brief: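 B cell + PBMC co-culture (human primary), compound added, 24 h incubation; secreted IL-2 measured multiplexed on Luminex xMAP; gain-of-signal fit vs DMSO.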

[4] = read-out: Basic fibroblast growth factor (bFGF), FGF2 (gene 2247); test: BSK_MyoF_bFGF: BioMAP Diversity Plus: MyoF Assay for Basic fibroblast growth factor (bFGF) Biomarker Activity (AID 2284246); conditions: primary human lung fibroblasts
Method in brief: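 ELISA-measured bFGF level serves as the read-out, taken 24 h after chemical dosing of human lung fibroblasts. Values represent signal gain over the DMSO negative control.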

[5] = read-out: Collagen IV, COL4A1 (gene 1282); test: BSK_MyoF_CollagenIV: BioMAP Diversity Plus: MyoF Assay for Collagen IV Biomarker Activity (AID 2284247); conditions: primary human lung fibroblasts
Method in brief: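 Steps: dose human lung fibroblasts; culture 24 h; quantify Collagen IV by ELISA; fit increase versus DMSO control. Parallel SRB total-protein staining (0.1% SRB after 10% TCA fixation, 560 nm) tracks overt cytotoxicity.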

[6] = read-out: Monokine induced gamma interferon (MIG), CXCL9 (gene 4283); test: BSK_KF3CT_MIG: BioMAP Diversity Plus: KF3CT Assay for Monokine induced gamma interferon (MIG) Biomarker Activity (AID 2284248); conditions: primary human keratinocytes with fibroblasts
Method in brief: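 The assay uses a co-culture of human keratinocytes and foreskin fibroblasts. Measurement occurs 24 hours after dosing, with MIG detected by ELISA and the DMSO control as baseline.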

[7] = read-out: Vascular cell adhesion molecule 1 (VCAM1), VCAM1 (gene 7412); test: BSK_BF4T_VCAM1: BioMAP Diversity Plus: BF4T Assay for Vascular cell adhesion molecule 1 (VCAM1) Biomarker Activity (AID 2284249); conditions: primary human bronchial epithelial cells with fibroblasts
Method in brief: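 Human bronchial epithelial cell and dermal fibroblast co-culture exposed 24 h. VCAM-1 measured by ELISA; parallel SRB total-protein staining for cytotoxicity. Fitted in positive direction relative to DMSO.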

[8] = read-out: Collagen I, COL1A1 (gene 1277); test: BSK_hDFCGF_CollagenI: BioMAP Diversity Plus: hDFCGF Assay for Collagen I Biomarker Activity (AID 2284250); conditions: primary human foreskin fibroblasts
Method in brief: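 Human skin primary fibroblasts dosed with test chemical, harvested at 24 h, Collagen I quantified by ELISA; parallel SRB staining (0.1% SRB after 10% TCA fixation, 560 nm) tracked cytotoxicity.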

[9] = read-out: Plasminogen activator inhibitor-1 (PAI1), SERPINE1 (gene 5054); test: BSK_KF3CT_PAI1: BioMAP Diversity Plus: KF3CT Assay for Plasminogen activator inhibitor-1 (PAI1) Biomarker Activity (AID 2284252); conditions: primary human keratinocytes with fibroblasts
Method in brief: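 ELISA read-out of PAI-1 taken 24 h after chemical treatment of a human skin primary co-culture of keratinocytes and foreskin fibroblasts. Increases over DMSO-treated wells defined activity.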

[10] = read-out: Monocyte Chemoattractant Protein-1 (MCP1), CCL2 (gene 6347); test: BSK_IMphg_MCP1: BioMAP Diversity Plus: IMphg Assay for Monocyte Chemoattractant Protein-1 (MCP1) Biomarker Activity (AID 2284253); conditions: primary human endothelial cells with macrophages
Method in brief: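 Human venular endothelial cells co-cultured with macrophages; MCP-1 measured by ELISA 24 hours post-dose and fitted against DMSO. Cytotoxicity monitored by SRB total-protein staining in parallel cultures.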

[11] = read-out: Interleukin-8 (IL8), CXCL8 (gene 3576); test: BSK_KF3CT_IL8: BioMAP Diversity Plus: KF3CT Assay for Interleukin-8 (IL8) Biomarker Activity (AID 2284254); conditions: primary human keratinocytes with fibroblasts
Method in brief: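 ELISA detection of IL-8 from a human skin co-culture, keratinocytes with foreskin fibroblasts, at 24 h following chemical exposure, with gain of signal scored against DMSO controls.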

[12] = read-out: Macrophage Inflammatory Protein-1 Alpha (MIP1a), CCL3 (gene 6348); test: BSK_IMphg_MIP1a: BioMAP Diversity Plus: IMphg Assay for Macrophage Inflammatory Protein-1 Alpha (MIP1a) Biomarker Activity (AID 2284255); conditions: primary human endothelial cells with macrophages
Method in brief: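 Co-culture of human venular endothelial cells and macrophages exposed to compounds for 24 h; MIP-1a measured by ELISA relative to DMSO. Cytotoxicity assessed in parallel cultures by sulforhodamine B total-protein staining at 560 nm.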

[13] = read-out: Plasminogen activator inhibitor-1 (PAI1), SERPINE1 (gene 5054); test: BSK_MyoF_PAI1: BioMAP Diversity Plus: MyoF Assay for Plasminogen activator inhibitor-1 (PAI1) Biomarker Activity (AID 2284256); conditions: primary human lung fibroblasts
Method in brief: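 Activity reflects increased PAI-1, determined by ELISA and compared with DMSO, in human lung fibroblasts treated for 24 h.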

[14] = read-out: CD69, CD69 (gene 969); test: BSK_IMphg_CD69: BioMAP Diversity Plus: IMphg Assay for CD69 Biomarker Activity (AID 2284257); conditions: primary human endothelial cells with macrophages
Method in brief: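 Human venular endothelial cells co-cultured with macrophages; CD69 quantified by ELISA 24 h after compound addition. Activity fitted in the positive direction relative to DMSO baseline; cytotoxicity tracked in parallel cultures via SRB total-protein staining.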

[15] = read-out: Eotaxin 3, CCL26 (gene 10344); test: BSK_BF4T_Eotaxin3: BioMAP Diversity Plus: BF4T Assay for Eotaxin 3 Biomarker Activity (AID 2284258); conditions: primary human bronchial epithelial cells with fibroblasts
Method in brief: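 Co-culture of human bronchial epithelial cells and dermal fibroblasts, exposed to chemicals for 24 h versus DMSO. Eotaxin-3 quantified by ELISA; cytotoxicity checked in parallel cultures by sulforhodamine B total-protein staining.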

[16] = read-out: Monocyte Chemoattractant Protein-1 (MCP1), CCL2 (gene 6347); test: BSK_BF4T_MCP1: BioMAP Diversity Plus: BF4T Assay for Monocyte Chemoattractant Protein-1 (MCP1) Biomarker Activity (AID 2284259); conditions: primary human bronchial epithelial cells with fibroblasts
Method in brief: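 Co-culture of bronchial epithelial cells and dermal fibroblasts dosed with chemical; MCP-1 measured by ELISA 24 h later. Activity fitted in positive direction versus DMSO; cytotoxicity checked by SRB staining in parallel cultures.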

[17] = read-out: Intercellular Adhesion Molecule 1 (ICAM1), ICAM1 (gene 3383); test: BSK_BF4T_ICAM1: BioMAP Diversity Plus: BF4T Assay for Intercellular Adhesion Molecule 1 (ICAM1) Biomarker Activity (AID 2284260); conditions: primary human bronchial epithelial cells with fibroblasts
Method in brief: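 Co-culture of human bronchial epithelial cells and dermal fibroblasts exposed 24 h to chemical; cell-surface ICAM-1 quantified by ELISA. Parallel SRB total-protein staining assessed cytotoxicity; activity fitted relative to DMSO.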

[18] = read-out: Interleukin-8 (IL8), CXCL8 (gene 3576); test: BSK_MyoF_IL8: BioMAP Diversity Plus: MyoF Assay for Interleukin-8 (IL8) Biomarker Activity (AID 2284261); conditions: primary human lung fibroblasts
Method in brief: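 In this multiplexed primary-cell system, fibroblasts from human lung are treated with chemicals, and IL-8 is detected by ELISA at 24 h, with DMSO serving as the negative reference.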

[19] = read-out: CD90, THY1 (gene 7070); test: BSK_BF4T_CD90: BioMAP Diversity Plus: BF4T Assay for CD90 Biomarker Activity (AID 2284262); conditions: primary human bronchial epithelial cells with fibroblasts
Method in brief: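 Co-culture of human bronchial epithelial cells and dermal fibroblasts, 24 h compound exposure. Cell-surface CD90 measured by ELISA relative to DMSO; parallel SRB total-protein staining for cytotoxicity.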

[20] = read-out: Interferon-inducible T-cell alpha chemoattractant (ITAC), CXCL11 (gene 6373); test: BSK_hDFCGF_ITAC: BioMAP Diversity Plus: hDFCGF Assay for Interferon-inducible T-cell alpha chemoattractant (ITAC) Biomarker Activity (AID 2284251); conditions: primary human foreskin fibroblasts
Method in brief: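 Primary human foreskin fibroblasts (hDFCGF system) treated for 24 h; I-TAC quantified by ELISA. Gain-direction fitting versus DMSO; parallel SRB staining of total protein flagged overt cytotoxicity.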

Measured: AC50

NC(=O)C(F)(F)C(F)(F)C(F)(F)C(F)(F)C(N)=O
not listed: [20]
inactive: all other assays above

O=C(Cl)C(F)(F)C(F)(F)C(F)(F)C(F)(F)C(F)(F)C(F)(F)C(F)(F)F
active: [10] 52.9 µM | [12] 237 nM
inactive: [1] | [2] | [3] | [5] | [6] | [7] | [8] | [9] | [10] | [11] | [12] | [13] | [14] | [15] | [16] | [17] | [18] | [19]

OCCCC(F)(F)C(F)(F)C(F)(F)C(F)(F)C(F)(F)C(F)(F)C(F)(F)C(F)(F)F
inactive: [5] | [8]
active: [1] 22.4 µM and 19.1 µM | [2] 10.3 µM and 10.6 µM | [3] 43.4 µM and 46.9 µM | [5] 7.39 µM | [6] 14.8 µM and 15.3 µM | [7] 13.9 µM and 16.8 µM | [9] 12.7 µM and 9.08 µM | [10] 18.5 µM and 21.1 µM | [11] 17.1 µM and 13.7 µM | [12] 41 µM and 56.7 µM | [13] 16.5 µM and 11.1 µM | [14] 40.1 µM and 48.6 µM | [15] 24.7 µM and 24.9 µM | [16] 21.6 µM and 18 µM | [17] 23.2 µM and 34.2 µM | [18] 11.9 µM and 9.9 µM | [19] 20.6 µM and 19.2 µM

O=C(O)CCC(F)(F)C(F)(F)C(F)(F)F
not listed: [20]
inactive: all other assays above

NCC(F)(F)C(F)(F)C(F)(F)C(F)(F)C(F)(F)C(F)(F)F
inactive: all assays above

C=C(C)C(=O)OCC(F)(F)C(F)(F)C(F)(F)C(F)F
active: [1] 22.9 µM | [13] 222 nM
inactive: [1] | [3] | [4] | [5] | [6] | [7] | [8] | [9] | [10] | [11] | [12] | [13] | [14] | [15] | [16] | [17] | [18] | [19]

OCC(O)CC(F)(F)C(F)(F)C(F)(F)C(F)(F)F (stereo not drawn)
active: [16] 263 nM
inactive: [1] | [2] | [3] | [5] | [6] | [7] | [8] | [9] | [10] | [11] | [12] | [13] | [14] | [15] | [16] | [17] | [18] | [19]

O=C(Cl)C(F)(F)C(F)(F)C(F)(F)C(F)(F)C(F)(F)C(F)(F)F
not listed: [4]
inactive: all other assays above

OC(O)C(F)(F)C(F)(F)F
not listed: [4]
inactive: all other assays above

Brc1nc2ccccc2s1
inactive: [1] | [2] | [5] | [13] | [18]
active: [3] 431 nM

OCCCCC(F)(F)C(F)(F)C(F)(F)C(F)(F)F
inactive: [1] | [3] | [5] | [6] | [7] | [8] | [9] | [10] | [11] | [12] | [13] | [14] | [15] | [16] | [17] | [18] | [19]
active: [1] 21.7 µM

NC(=O)C(F)(F)C(F)(F)C(F)(F)C(F)(F)C(F)(F)C(F)(F)C(F)(F)F
active: [3] 30000 nM | [14] 23.5 µM
inactive: [1] | [3] | [4] | [5] | [6] | [7] | [8] | [9] | [10] | [11] | [12] | [13] | [14] | [15] | [16] | [17] | [18] | [19]

OCC(O)CC(F)(F)C(F)(F)C(F)(F)C(F)(F)C(F)(F)C(F)(F)C(F)(F)C(F)(F)F (stereo not drawn)
not listed: [4] | [20]
inactive: all other assays above

FC(F)(F)C(F)(F)C(F)(F)C(F)(F)C(F)(F)C(F)(F)CC[Si](Cl)(Cl)Cl
not listed: [4]
inactive: all other assays above

FC(F)(F)C(F)(F)C(F)(F)C(F)(F)C(F)(F)C(F)(F)C(F)(F)CCI
not listed: [4] | [20]
inactive: all other assays above
